Source: the supplement of paper PMC3334620
In all, about 33,000 sequences were measured (“E-score (-0.5 to 0.5)”: median about -0.041, highest 2% from about 0.37 on). Shown is part of a subset that was picked to be rich in the highest values.

Each sequence was assayed against T1, Ecm22 (UniProt Q05958) (assay: PBM E-score (8-mer binding enrichment) (E-score (-0.5 to 0.5)); higher = stronger / more preferred TF binding). Conditions: protein concentration: 200 nM; construct: GST-full length.
T1 sequence: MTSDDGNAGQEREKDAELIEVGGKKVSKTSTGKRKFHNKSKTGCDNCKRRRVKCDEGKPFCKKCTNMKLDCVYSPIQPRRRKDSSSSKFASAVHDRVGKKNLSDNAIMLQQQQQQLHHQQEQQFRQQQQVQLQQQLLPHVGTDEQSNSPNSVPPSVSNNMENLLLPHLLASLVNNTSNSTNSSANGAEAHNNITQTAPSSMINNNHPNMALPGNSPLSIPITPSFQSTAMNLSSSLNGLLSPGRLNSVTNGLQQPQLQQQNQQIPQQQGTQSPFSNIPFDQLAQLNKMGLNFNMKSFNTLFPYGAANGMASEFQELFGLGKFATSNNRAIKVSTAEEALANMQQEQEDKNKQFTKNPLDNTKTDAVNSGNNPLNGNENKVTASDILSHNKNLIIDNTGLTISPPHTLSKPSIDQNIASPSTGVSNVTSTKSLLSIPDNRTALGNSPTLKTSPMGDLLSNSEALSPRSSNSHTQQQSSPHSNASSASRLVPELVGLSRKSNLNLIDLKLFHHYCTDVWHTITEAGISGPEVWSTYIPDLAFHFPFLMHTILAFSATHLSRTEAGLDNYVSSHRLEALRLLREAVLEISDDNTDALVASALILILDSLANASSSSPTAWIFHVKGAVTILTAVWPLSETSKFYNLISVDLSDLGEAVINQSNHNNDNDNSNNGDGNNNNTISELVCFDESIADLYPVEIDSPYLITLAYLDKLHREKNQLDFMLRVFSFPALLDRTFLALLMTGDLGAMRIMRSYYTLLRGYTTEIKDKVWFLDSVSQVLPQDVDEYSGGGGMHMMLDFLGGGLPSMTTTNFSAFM
Description: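 Universal 'all 10-mer' protein binding microarrays (Agilent AMADID 015681) probed with GST-tagged S. cerevisiae TFs (full-length or DBD) made by in vitro transcription/translation (PURExpress), about 100-200 nM. Bound TF was detected with fluorescent anti-GST. Each ungapped 8-mer (which stands for itself and its reverse complement) is scored by the PBM enrichment score (E-score), a modified Wilcoxon-Mann-Whitney statistic from -0.5 to +0.5, computed with the Universal PBM Analysis Suite. Scale: above 0.35 generally sequence-specific binding.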

Row | Sequence | PBM E-score
1 | GGCAACTA | -0.282
2 | ATTTACGC | 0.0401
3 | TGTATAAA | 0.172
4 | GCACGAAC | 0.222
5 | AATCGTCC | 0.0602
6 | GGTTGGAC | -0.241
7 | CTCGTAAA | 0.475
8 | CCTAGCAG | -0.263
9 | GGTCGTAC | 0.482
10 | ACTGGTAA | 0.0597
11 | ACGGCGAC | 0.21
12 | AGGCCGTA | 0.384
13 | ATTCGGAC | 0.163
14 | CACCGTAA | 0.277
15 | CCTGTACC | -0.0544
16 | CTGCACAA | -0.214
17 | ACCAATGA | -0.061
18 | GCCTGGCA | -0.318
19 | AATCTGTG | -0.0802
20 | CAGGAGAC | 0.0295
21 | GGCAACGA | 0.417
22 | ACGACAGG | 0.339
23 | AGTACGCC | -0.0213
24 | AAGTTTGT | -0.176
25 | AAGTTCGT | 0.319

Row | Sequence | PBM E-score
26 | CCTAAGTA | 0.0729
27 | AGGGTACG | 0.411
28 | AGCGAGGG | 0.249
29 | GACGATAA | 0.0921
30 | AGGACGTG | -0.194
31 | AGGAGGCG | -0.229
32 | CCGAACCG | 0.12
33 | ACTCTACG | 0.265
34 | ATTGTAGA | 0.0824
35 | CCGTTAAA | 0.278
36 | AGTCTACC | -0.156
37 | CGGGTTAC | 0.231
38 | CTTACGCA | 0.0308
39 | ACGGTTTA | 0.0698
40 | CCGTATTA | 0.316
41 | GCCCCCCA | -0.365
42 | ACGACCGA | 0.394
43 | AACCGAAA | 0.235
44 | CCACGAGC | -0.0179
45 | AGGCCCCA | -0.182
46 | GGCGTTTA | 0.166
47 | ACATACGG | 0.321
48 | CAGTACGC | 0.06
49 | TAGAACTA | -0.0234
50 | TACGTAGA | 0.133

Row | Sequence | PBM E-score
51 | GATATGCC | -0.108
52 | AGTCGTCG | 0.01
53 | GACTCGAA | -0.121
54 | GGTACCTA | -0.1
55 | AGCGTTTG | 0.031
56 | CCTCGGGC | 0.0916
57 | CGTACCTC | 0.435
58 | ACCTTTCG | 0.094
59 | GGACGATA | -0.213
60 | AGAAACGG | 0.272
61 | GGCTCGAA | 0.0317
62 | TCGAGCCA | -0.126
63 | AAACGGAC | 0.307
64 | ACGCGAGA | 0.281
65 | ACGGTAGC | -0.00152
66 | CGTATGAA | 0.415
67 | GCCGTGCA | -0.305
68 | AACGAGAA | 0.424
69 | GTTAGACA | -0.137
70 | CTTCGTGA | 0.209
71 | TGAGTAAA | -0.13
72 | AACGATAA | 0.382
73 | GGTTCCCA | -0.173
74 | CCTGTACA | -0.174
75 | AACCGAAT | 0.284

Row | Sequence | PBM E-score
76 | GATCGTAC | 0.454
77 | ATAGTCGC | 0.146
78 | AACTGCAG | -0.0539
79 | ATATACCG | 0.21
80 | GCGTATAA | 0.394
81 | AGCCTGCG | -0.17
82 | ACACAGTA | -0.0309
83 | CACGACAG | 0.0642
84 | CTGTATAA | 0.0431
85 | CTAAACAG | -0.109
86 | TAATACCA | 0.0168
87 | ACTATACA | 0.108
88 | AAACCGTA | 0.27
89 | CAGCTGCA | -0.385
90 | CGAAATCG | 0.111
91 | ACACCGTA | 0.313
92 | AGAACGAT | 0.342
93 | ACGGGTCG | 0.267
94 | CGCGGCAC | 0.0802
95 | AGGTATAA | 0.211
96 | GCTCTAAA | -0.144
97 | AGGACCAA | -0.168
98 | ACCTGGCT | -0.059
99 | CATCAATG | -0.153
100 | ACCTCACA | -0.106

Row | Sequence | PBM E-score
101 | ACGATCGC | 0.327
102 | ACGTACGT | 0.245
103 | ACTGGGTA | 0.0533
104 | AGTCTTTG | -0.0796
105 | AGCTAACA | -0.248
106 | AACGAGTT | 0.41
107 | CTTACGGA | 0.0416
108 | GGAAACAA | 0.0422
109 | GGCGTTCA | 0.00425
110 | TACGTATA | 0.401
111 | ACCTTCGC | 0.143
112 | GGTCGCAC | 0.228
113 | GCGAGGTA | 0.285
114 | CGGTACAA | 0.214
115 | GGTACCGA | 0.103
116 | GATCGTAA | 0.387
117 | ACGAGCGC | 0.327
118 | AGTACCTC | -0.19
119 | AGACCAGC | -0.283
120 | CGTATGAC | 0.407
121 | TACGAACA | 0.452
122 | ATTCTCGA | 0.168
123 | CTCGGTTA | 0.383
124 | CACGAGGA | 0.196
125 | CGTAAAAC | 0.367

Row | Sequence | PBM E-score
126 | GTCCGTGA | 0.0485
127 | ACTTACGA | 0.393
128 | GAACGGGA | 0.327
129 | CGTATACG | 0.489
130 | ACGTTATG | 0.163
131 | CCATTAGC | -0.0326
132 | CCCGATCA | 0.197
133 | AGGGACAC | -0.0536
134 | CCAGTCAA | -0.166
135 | AATCGTAT | 0.427
136 | CCTACGAC | 0.232
137 | ACATACGA | 0.466
138 | GCGTTCCA | 0.141
139 | ACGTATGA | 0.17
140 | CGTAGTAG | 0.109
141 | CATGCGGG | -0.05
142 | ATAGTATG | 0.0828
143 | ACGAGCGG | 0.386
144 | TACGATAA | 0.408
145 | GTTTCCTA | 0.0344
146 | TCTTTACA | -0.132
147 | CCAAACGA | 0.437
148 | CGAACGCA | 0.242
149 | ACAGAAGC | -0.0614
150 | CGCGGATA | 0.188

Row | Sequence | PBM E-score
151 | GGCGTACC | 0.279
152 | GCGTTCAA | 0.0639
153 | AATACGAA | 0.419
154 | GGTACCAC | -0.137
155 | GTAACCTA | 0.00094
156 | AACCAAAG | -0.0743
157 | GAGGGATC | -0.0216
158 | GATTTGAC | 0.202
159 | AGGTTTGC | -0.153
160 | AGAACGAG | 0.45
161 | CGTTGAGC | 0.0667
162 | CCTCGTCA | 0.232
163 | ACGACAAC | 0.366
164 | CAAGTATG | -0.112
165 | CTCGCAAG | 0.17
166 | GTACGGAC | 0.372
167 | CGAATACG | 0.362
168 | TCGTTCAA | 0.448
169 | CGTAAACA | 0.385
170 | AAGAACGG | 0.243
171 | GACGAGCC | 0.0624
172 | ACGGTACG | 0.436
173 | ACACGACG | 0.251
174 | CTTCCGTA | 0.319
175 | TGCGTAAA | 0.228

Row | Sequence | PBM E-score
176 | ACGACGGG | 0.393
177 | CCGTACTA | 0.341
178 | CGACGACC | 0.154
179 | GCCGTAGA | 0.213
180 | CCGAGCCG | 0.227
181 | CTACGGAG | -0.0418
182 | CCTCGCAG | 0.0132
183 | GGGCCGTA | 0.333
184 | ATCGAATA | 0.138
185 | GGTTCGTA | 0.443
186 | ATCGTGTA | 0.25
187 | CATGTACG | 0.399
188 | GTCATAGA | -0.115
189 | ACACGGGC | -0.0743
190 | GCACCGTA | 0.371
191 | GGTTTACA | -0.0503
192 | TTCTTAAA | -0.107
193 | GTGGAACA | 0.0214
194 | AACGACCT | 0.385
195 | GCAGGGGC | -0.243
196 | AGGTCCCC | -0.33
197 | ACGCGGGA | 0.062
198 | ATATACTG | 0.0789
199 | CTGTACGA | 0.48
200 | AGCGATTC | 0.12

Row | Sequence | PBM E-score
201 | CCTACCTC | -0.0998
202 | ATGGTACA | -0.122
203 | TAGGACCA | -0.185
204 | AGGAGCTC | -0.0307
205 | ACGGGGCA | 0.114
206 | CACGGTTA | 0.0472
207 | AATATCTA | -0.0604
208 | ATACGAAA | 0.463
209 | ATTGTACG | 0.431
210 | GCGAGCTA | 0.248
211 | AATACGTC | 0.0846
212 | GTGAACTA | 0.0738
213 | GTCGCATA | 0.369
214 | GGCCACCA | -0.161
215 | ACCTCGTC | 0.17
216 | CCGAGAAA | 0.247
217 | GGTACGGA | 0.413
218 | CTCGCTGA | -0.0623
219 | GTCTCGGA | 0.242
